A short description of assay [1]: qHTS profiling of the MIPE4 collection as inhibitors of Plasmodium falciparum (3D7) proliferation (AID 743344).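 Also: scaled between DMSO vehicle wells and 0.29 µM artemisinin as full inhibition.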 The settings on record: P. falciparum 3D7 in erythrocytes, SYBR Green DNA fluorescence, 72 h; at 28.5 µM unless noted. Summed up:
(§1)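 Erythrocytes infected with P. falciparum (0.3% parasitemia, 2.5% hematocrit) incubated with compounds 72 h at 37 C, 5% CO2. Lysis with saponin/Triton buffer containing SYBR Green I, overnight at room temperature in the dark; DNA fluorescence (485/535 nm) normalised to 0.29 uM artemisinin and DMSO.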
On the technique in general: Quantitative high-throughput screening tests each substance at several concentrations.

Assay [2] can be described thus: qHTS profiling of the MIPE4 collection as inhibitors of Plasmodium falciparum (DD2) proliferation (AID 743345). Particulars: P. falciparum Dd2 in erythrocytes, SYBR Green DNA, 72 h; at 28.5 µM unless noted. Summed up: as §1
Assay [3] can be described thus: qHTS profiling of the MIPE4 collection as inhibitors of Plasmodium falciparum (DD2) proliferation (Rep 2) (AID 743346). The settings on record: P. falciparum Dd2 in erythrocytes, SYBR Green DNA, 72 h; at 28.5 µM unless noted. Summed up:
as §1

Assay [4] is described as follows: High-throughput drug toxicity screening in the BPDCN cell line Gen2.2 (AID 1224824).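 Also: cells exposed to compounds for 48 h before reading.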 The settings on record: Gen2.2 BPDCN cells; at 45.8 µM (top of the series) unless noted. Summed up:
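Gen2.2, 500 cells/well, phenol red-free RPMI/10% FBS/Pen-Strep; 48 h cpd, 37 °C/5% CO2; CTG lum, 15 min RT. Norm: DMSO = 100%, bortezomib 9.2 uM final = 0%.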

Assay [5] can be described thus: High-throughput drug toxicity screening in the BPDCN cell line Cal-1 (AID 1224825). The settings on record: Cal-1 BPDCN cell viability, qHTS; at 45.8 µM (top of the series) unless noted. Summed up: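 Exponentially growing Cal-1 cells, 500 per well in phenol red-free RPMI with 10% FBS, were exposed to compounds for 48 h at 37 °C, 5% CO2. Viability was read by CellTiter-Glo luminescence and normalised to DMSO (100%) and 9.2 uM bortezomib (0%).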

A short description of assay [6]: qHTS assay for measurement of the activity of small molecule inhibitors on Zika virus induced Caspase-3 activity in human iPSC derived neural progenitor cells (hNPCs) (AID 1224857; active = well fitted curve in the direction sought with a large enough effect; an effect the other way counts as inactive or inconclusive; also: % of control where 0% means no effect; nearly all actives have a fitted effect of over 65% in size). Summed up: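 Cells were plated at 350 per well and grown 16 to 20 hours. Compound pretreatment lasted one hour, after which ZIKV (2 FFU/cell) was added for 6 hours. Percent inhibition was normalized between uninfected and infected controls.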

Assay [7] can be described thus: qHTS assay for measurement of the activity of small molecule inhibitors on Zika virus induced Caspase-3 activity in human astrocytoma cells (AID 1224859; active = well fitted curve in the direction sought with a large enough effect; an effect the other way counts as inactive or inconclusive;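 also: plate controls were ZIKV-infected untreated cells for no effect and uninfected cells for full effect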). Summed up:
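Percent inhibition of virus-induced caspase-3/7 signal is calculated against uninfected and ZIKV-infected control cells. Cells are SNB-19, infected at 2 FFU/cell for 6 h after 1 h compound exposure.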

Assay [8] can be described thus: qHTS Screen of the MIPE 4.0 Collection Against Ewings Sarcoma (EW8) (AID 1259255; active = well fitted curve in the direction sought with a large enough effect; an effect the other way counts as inactive or inconclusive; also: potency is read from the fitted curve at half-maximal effect; nearly all actives have a fitted effect of over 35% in size). Summed up: (§2)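 Measured: ATP luminescence (CellTiter-Glo) 10 min after reagent addition, following 48 h drug treatment. Relative luciferase units converted to percent activity, with no-cell wells as full and DMSO wells as zero inhibition.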
Assay [9] in a line: qHTS profiling for inhibitors of Plasmodium falciparum (3D7) proliferation (AID 743322).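 Also: infected erythrocytes exposed to compound for 72 h before lysis; 100% = DMSO vehicle wells and 0% = 0.29 µM artemisinin.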 The settings on record: P. falciparum 3D7 proliferation; at 28.7 µM (top of the series). Summed up: as §1
Assay [10] is described as follows: qHTS profiling for inhibitors of Plasmodium falciparum (DD2) proliferation (AID 743323). Particulars: lower = more inhibition; at 28.7 µM (top of the series). Summed up:
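SYBR Green fluorescence (ex 485, em 535 nm) of lysed cultures gives parasite DNA content; wells normalized to artemisinin (0.29 uM) and DMSO controls. Infected red cells: 0.3% parasitemia, 2.5% hematocrit, 72 h, 37 C.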

Assay [11] is described as follows: qHTS profiling for inhibitors of Plasmodium falciparum (HB3) proliferation (AID 743324; active = well fitted curve in the direction sought with a large enough effect; an effect the other way counts as inactive or inconclusive;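 also: 100% = DMSO vehicle wells and 0% = artemisinin-treated control wells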). Particulars: Plasmodium falciparum HB3 blood-stage proliferation; at 28.7 µM (top of the series). Summed up:
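P. falciparum HB3 grown in erythrocytes (0.3% parasitemia, 2.5% hematocrit final) with compound for 72 h at 37 C, 5% CO2. Parasite DNA detected by SYBR Green after saponin/triton lysis overnight; normalized to 0.29 uM artemisinin and DMSO.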

The nature of assay [12]: qHTS profiling of the MIPE4 collection as inhibitors of Plasmodium falciparum (HB3) proliferation (AID 743347).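 Also: plate controls were DMSO vehicle wells for no effect and artemisinin wells for full effect.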 Particulars: P. falciparum HB3 in erythrocytes, SYBR Green DNA, 72 h; at 28.5 µM unless noted. Summed up: as §1
A short description of assay [13]: qHTS Screen of the MIPE 4.0 Collection Against Ewings Sarcoma (TC71) (AID 1259253; active = well fitted curve in the direction sought with a large enough effect; an effect the other way counts as inactive or inconclusive; also: nearly all actives have a fitted effect of over 40% in size; also: potency is read from the fitted curve at half-maximal effect). Summed up:
as §2

Assay [14] is described as follows: qHTS Assay for Identifying Gametocytocidal Compounds (AID 743244; active = well fitted curve in the direction sought with a large enough effect; an effect the other way counts as inactive or inconclusive;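 also: % is scaled to controls: 0 for no effect and ±100 for the full control effect; actives lower the fluorescent signal which means gametocytes are killed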). The settings on record: P. falciparum 3D7 stage III-V gametocytes, alamarBlue, 72 h; max response: stronger effect = lower value. Summed up:
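3D7 gametocytes, stages III–V, 20,000/well; cpd 72 h, 37 °C/5% CO2; + alamarBlue 24 h; fluor. Ex 525/Em 598.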

Inconclusive results are not listed. Calls of active or inactive are those of the source. Unless noted, no rule for the calls is given here.

`NS(=O)(=O)c1ccc(NC2=CC(=O)c3ccccc3C2=O)cc1`: in assay [1], the parasite growth, % of DMSO control turned out to be 6.05%. The parasite growth remaining, % of DMSO control (lower = more inhibition) in assay [2] was 9.74%. For the same compound, the parasite growth, % of control (lower = inhibition) in assay [3] is 8.91%. Moreover, in assay [4], the cell viability, % of control (lower = more cytotoxic) stood at 162%. The viability (% of control) in [5] was 88.5%. Also, the Potency result in assay [6] and in assay [7] was “inactive” each time. Further, the Potency in [8] is 1.87 µM (active).
With `O=C(CCCCCCC(=O)Nc1ccccc1)NO`, the cell viability, % of control (lower = more cytotoxic) in assay [4] turned out to be 171%. Further, the viability (% of control) in assay [5] amounted to 7.8%.
In the case of `CC[C@H]1OC(=O)[C@H](C)[C@@H](O[C@H]2C[C@@](C)(OC)[C@@H](O)[C@H](C)O2)[C@H](C)[C@@H](O[C@@H]2O[C@H](C)C[C@H](N(C)C)[C@@H]2O)[C@](C)(O)C[C@@H](C)CN(C)[C@H](C)[C@@H](O)[C@]1(C)O`, in assay [9], the remaining parasite growth % (stronger effect = lower value) was determined as 11.3%. The compound also showed an activity, percent of control in assay [10] of 19.2%. In assay [11], this compound registered a remaining proliferation (% of control), lower = more inhibition of 31.5%. Also, the parasite growth, % of DMSO control in [1] is 33.2%. For the same compound, in assay [2], the parasite growth remaining, % of DMSO control (lower = more inhibition) was 24.6%. Further, the parasite growth, % of control (lower = inhibition) in assay [3] is 14%. In assay [12], this compound showed a growth, % of control of 59%. For the same compound, the cell viability, % of control (lower = more cytotoxic) in assay [4] amounted to 184%. The viability (% of control) in [5] came out at 120%. Besides, the Potency entry in assay [6] and in assay [7] was “inactive” throughout. For the same compound, the Potency in assay [8] was 16.6 µM (active).
`Cc1ccc(/C=N/NC(=O)c2ccccc2Oc2ccccc2)o1`: the parasite growth, % of DMSO control in [1] amounted to 82.9%. Moreover, the parasite growth remaining, % of DMSO control (lower = more inhibition) in assay [2] was found to be 103%. In addition, the parasite growth, % of control (lower = inhibition) in [3] came out at 120%. The growth, % of control in [12] came out at 92%. Also, the cell viability, % of control (lower = more cytotoxic) in assay [4] amounted to 76%. In addition, in assay [5], the viability (% of control) came to 18.6%. In addition, the Potency result in assay [6] and in [7] was “inactive” in each case. In addition, the Potency in [13] was 20.9 µM (active).
In assay [1], `CC1(C)CCC(CN2CCN(c3ccc(C(=O)NS(=O)(=O)c4ccc(NCC5CCOCC5)c([N+](=O)[O-])c4)c(Oc4cnc5[nH]ccc5c4)c3)CC2)=C(c2ccc(Cl)cc2)C1` had a parasite growth, % of DMSO control of 18.2%. In assay [3], the parasite growth, % of control (lower = inhibition) was found to be 24.1%. In assay [12], this compound showed a growth, % of control of 6.5%. For the same compound, the cell viability, % of control (lower = more cytotoxic) in assay [4] stood at 37.9%. Besides, the viability (% of control) in [5] was 24.1%. Besides, the Potency result in [6] and in [7] was “inactive” throughout. The Potency in assay [13] is 23.5 µM (active).
As to `CC1(C)O[C@H]2C[C@@H]3[C@H]4CCC5=CC(=O)C=C[C@]5(C)[C@@]4(F)[C@@H](O)C[C@]3(C)[C@]2(C(=O)CO)O1`, in assay [1], the parasite growth, % of DMSO control was found to be 38.4%. For the same compound, the parasite growth remaining, % of DMSO control (lower = more inhibition) in assay [2] was 92.5%. Also, the parasite growth, % of control (lower = inhibition) in assay [3] came out at 65.2%. The compound also registered a growth, % of control in assay [12] of 69%. For the same compound, in [4], the cell viability, % of control (lower = more cytotoxic) worked out at 37.9%. In assay [5], the viability (% of control) was determined as 8.18%. Further, the Potency result in assay [6], in assay [7] and in assay [13] was “inactive” throughout.
Take `O=c1cc(N2CCOCC2)oc2c(-c3cccc4c3sc3ccccc34)cccc12`: the max response in assay [14] is -22.3% (inactive). Also, in assay [9], the remaining parasite growth % (stronger effect = lower value) came to 3.79%. The compound also yielded an activity, percent of control in [10] of 10.6%. The same compound had a remaining proliferation (% of control), lower = more inhibition in assay [11] of 5.89%. In assay [2], the parasite growth remaining, % of DMSO control (lower = more inhibition) worked out at 28.4%. In [3], the parasite growth, % of control (lower = inhibition) worked out at 25.8%. Besides, in assay [12], the growth, % of control was 7.93%. In addition, the cell viability, % of control (lower = more cytotoxic) in assay [4] came out at 2.51%. For the same compound, the viability (% of control) in assay [5] is 3.76%. The Potency entry in assay [6] and in assay [7] was “inactive” each time. The Potency in [13] is 10.5 µM (active).
`Nc1ncnc2c1nc(Cl)n2[C@@H]1O[C@H](CO)[C@@H](O)[C@@H]1O`: the parasite growth remaining, % of DMSO control (lower = more inhibition) in assay [2] was 109%. In addition, in assay [3], the parasite growth, % of control (lower = inhibition) is 43.2%. Also, in [12], the growth, % of control was 125%. Moreover, the cell viability, % of control (lower = more cytotoxic) in assay [4] came out at 6.19%. Further, in assay [5], the viability (% of control) worked out at 9.15%. The Potency result in assay [6] and in assay [7] was “inactive” throughout. The Potency in [13] was 26.4 µM (active).
`CC(C)(C)C(=O)Oc1ccc2c(c1)nc(NC(=O)c1cccc([N+](=O)[O-])c1)n2CCCO` came in with a remaining parasite growth % (stronger effect = lower value) in assay [9] of 92%. This compound also had an activity, percent of control in [10] of 82%. In assay [11], this compound showed a remaining proliferation (% of control), lower = more inhibition of 53.3%. Moreover, the parasite growth, % of DMSO control in assay [1] stood at 21.2%. Besides, the parasite growth remaining, % of DMSO control (lower = more inhibition) in assay [2] amounted to 46.4%. The parasite growth, % of control (lower = inhibition) in assay [3] was 22.2%. Also, the cell viability, % of control (lower = more cytotoxic) in [4] amounted to 190%. For the same compound, the viability (% of control) in assay [5] is 102%. The Potency entry in assay [6], in assay [7] and in [13] was “inactive” throughout.
Consider `COc1ccc2c3c1OC1C[C@@H](O)C=C[C@@]31CCN(C)C2` (stereo not given in full), for which, in assay [2], the parasite growth remaining, % of DMSO control (lower = more inhibition) worked out at 100%. Also, in assay [4], the cell viability, % of control (lower = more cytotoxic) turned out to be 113%. Also, in assay [5], the viability (% of control) stood at 96.5%. The Potency result in assay [6] and in assay [7] was “inactive” throughout. In assay [13], the Potency is 20.9 µM (active).

(Values after PubChem BioAssay (NCATS).)
